PubChem BioAssay (NCATS)
Records with an inconclusive call do not appear. Calls of active or inactive are those of the source. The call rests on the fitted dose curve; in most records, active means well fitted cell-killing curve with a large enough effect; inconclusive means small, poorly fitted or top-dose-only effect, or effect the other way; inactive means flat fitted curve, though single readings scatter.

What was measured:
Assay in all cases: Primary qHTS to identify gynecologic anti-cancer compounds using libraries of approved drugs and bioactive compounds (AID 1345084); further: nearly all actives have a fitted effect of over 55% in size
C33A = conditions: Gynecologic cancer cell panel viability, ATPlite luminescence, 48 h; series mostly up to 57.5 µM
How it was run: (§1)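 Cells, 1,000 per well, were allowed to settle for 16 h at 37 C before compound addition. Five concentrations were tested for 48 h, and viability was read by ATPlite luminescence after 15 min at room temperature.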

CAOV3 = conditions: Gynecologic cancer cell panel viability, ATPlite luminescence, 48 h; series mostly up to 57.5 µM
How it was run: as §1

CASKI = conditions: Gynecologic cancer cell panel viability, ATPlite luminescence, 48 h; series mostly up to 57.5 µM
How it was run: as §1

Es-2 = conditions: Gynecologic cancer cell panel viability, ATPlite luminescence, 48 h; series mostly up to 57.5 µM
How it was run: as §1

HeLa = conditions: Gynecologic cancer cell panel viability, ATPlite luminescence, 48 h; series mostly up to 57.5 µM
How it was run: as §1

Hek293T = conditions: Gynecologic cancer cell panel viability, ATPlite luminescence, 48 h, control line for the selectivity index; series mostly up to 57.5 µM
How it was run: as §1

JEG-3 = conditions: Gynecologic cancer cell panel viability, ATPlite luminescence, 48 h; series mostly up to 57.5 µM
How it was run: as §1

OV90 = conditions: Gynecologic cancer cell panel viability, ATPlite luminescence, 48 h; series mostly up to 57.5 µM
How it was run: as §1

PA-1 = conditions: Gynecologic cancer cell panel viability, ATPlite luminescence, 48 h; series mostly up to 57.5 µM
How it was run: as §1

SKOV3 = conditions: Gynecologic cancer cell panel viability, ATPlite luminescence, 48 h; series mostly up to 57.5 µM
How it was run: as §1

Tov-21-G = conditions: Gynecologic cancer cell panel viability, ATPlite luminescence, 48 h; series mostly up to 57.5 µM
How it was run: as §1

Tov112D = conditions: Gynecologic cancer cell panel viability, ATPlite luminescence, 48 h; series mostly up to 57.5 µM
How it was run: as §1
On the % scale 0 is the no-effect control and ±100 the full control effect.

CCCn1c(=O)c2[nH]c(-c3ccc(OCC(=O)O)cc3)nc2n(CCC)c1=O
inactive: Potency (C33A) | Potency (CAOV3) | Potency (CASKI) | Potency (Es-2) | Potency (HeLa) | Potency (Hek293T) | Potency (JEG-3) | Potency (OV90) | Potency (PA-1) | Potency (SKOV3) | Potency (Tov-21-G) | Potency (Tov112D)

CC1(C)CC2C=C(C(=O)O)C3COC(=O)C(O)(CO)C23C1 (stereo not drawn)
inactive: Potency (C33A) | Potency (CAOV3) | Potency (CASKI) | Potency (Es-2) | Potency (HeLa) | Potency (Hek293T) | Potency (JEG-3) | Potency (OV90) | Potency (PA-1) | Potency (SKOV3) | Potency (Tov-21-G) | Potency (Tov112D)

C=C(C(=O)O)C1CCC2(C)CCC(O)C(C)(O)C2C1 (stereo not drawn)
inactive: Potency (C33A) | Potency (CAOV3) | Potency (CASKI) | Potency (Es-2) | Potency (HeLa) | Potency (Hek293T) | Potency (JEG-3) | Potency (OV90) | Potency (PA-1) | Potency (SKOV3) | Potency (Tov-21-G) | Potency (Tov112D)

O=C(/C=C/c1ccc(O)cc1)OC1[C@H](O)CC(O)(C(=O)O)C[C@H]1O (stereo partly drawn)
inactive: Potency (C33A) | Potency (CAOV3) | Potency (CASKI) | Potency (Es-2) | Potency (HeLa) | Potency (Hek293T) | Potency (JEG-3) | Potency (OV90) | Potency (PA-1) | Potency (SKOV3) | Potency (Tov-21-G) | Potency (Tov112D)

C=C1CC[C@@H]2[C@@](C)(CO[C@@H]3O[C@H](CO)C(O)[C@H](O)C3O)[C@H](O)CC[C@@]2(C)[C@@H]1CC/C(C)=C/CO (stereo partly drawn)
inactive: activity change, negative = cytotoxicity (C33A) -18.4% [at 11.6 µM] | activity change, negative = cytotoxicity (CAOV3) 1.16% [at 11.6 µM] | activity change, negative = cytotoxicity (CASKI) -5.44% [at 11.6 µM] | activity change, negative = cytotoxicity (Es-2) 9.56% [at 11.6 µM] | activity change, negative = cytotoxicity (HeLa) -3.99% [at 11.6 µM] | activity change, negative = cytotoxicity (Hek293T) 2% [at 11.6 µM] | activity change, negative = cytotoxicity (JEG-3) 2.39% [at 11.6 µM] | activity change, negative = cytotoxicity (OV90) 6% [at 11.6 µM] | activity change, negative = cytotoxicity (PA-1) 7% [at 11.6 µM] | activity change, negative = cytotoxicity (SKOV3) -9.26% [at 11.6 µM] | activity change, negative = cytotoxicity (Tov-21-G) 4.35% [at 11.6 µM] | activity change, negative = cytotoxicity (Tov112D) 4.42% [at 11.6 µM]

COC1C(CO)OC(n2cnc3c(=O)[nH]cnc32)C1O (stereo not drawn)
inactive: Potency (C33A) | Potency (CAOV3) | Potency (CASKI) | Potency (Es-2) | Potency (HeLa) | Potency (Hek293T) | Potency (JEG-3) | Potency (OV90) | Potency (PA-1) | Potency (SKOV3) | Potency (Tov-21-G) | Potency (Tov112D)

C=C(C(=O)O)C1CCC2(C)CCCC(C)(O)C2C1 (stereo not drawn)
inactive: Potency (C33A) | Potency (CAOV3) | Potency (CASKI) | Potency (Es-2) | Potency (HeLa) | Potency (Hek293T) | Potency (JEG-3) | Potency (OV90) | Potency (PA-1) | Potency (SKOV3) | Potency (Tov-21-G) | Potency (Tov112D)

CCCC(=O)NCCc1csc(-c2ccc(Cl)cc2)n1
inactive: Potency (C33A) | Potency (CAOV3) | Potency (CASKI) | Potency (Es-2) | Potency (HeLa) | Potency (Hek293T) | Potency (JEG-3) | Potency (OV90) | Potency (PA-1) | Potency (SKOV3) | Potency (Tov-21-G) | Potency (Tov112D)

COc1cc(C2Oc3c(OC)cc(CCCO)cc3C2CO)ccc1O[C@H]1O[C@H](C)[C@@H](O)[C@H](O)[C@@H]1O (stereo partly drawn)
inactive: Potency (C33A) | Potency (CAOV3) | Potency (CASKI) | Potency (Es-2) | Potency (HeLa) | Potency (Hek293T) | Potency (JEG-3) | Potency (OV90) | Potency (PA-1) | Potency (SKOV3) | Potency (Tov-21-G) | Potency (Tov112D)

C[C@@H]1O[C@@H](O[C@H]2[C@H](O)[C@@H](O[C@@H]3O[C@H](CO)[C@@H](O)[C@H](O[C@@H]4O[C@H](CO)[C@@H](O)[C@H](O)[C@H]4O)[C@H]3O)[C@H](O[C@H]3CC[C@@]4(C)C(=CC[C@@H]5C4CC[C@@]4(C)C5C[C@@H]5OC6(CC[C@@](C)(CO[C@@H]7O[C@H](CO)[C@@H](O)[C@H](O)[C@H]7O)O6)[C@@H](C)[C@@H]54)C3)O[C@@H]2CO)[C@H](O)[C@H](O)[C@H]1OC1OC(CO)C(O)C(O)C1O (stereo partly drawn)
inactive: activity change, negative = cytotoxicity (C33A) 0.138% [at 6.55 µM] | activity change, negative = cytotoxicity (CAOV3) 7.26% [at 6.55 µM] | activity change, negative = cytotoxicity (CASKI) -16.9% [at 6.55 µM] | activity change, negative = cytotoxicity (Es-2) -3.32% [at 6.55 µM] | activity change, negative = cytotoxicity (HeLa) -0.928% [at 6.55 µM] | activity change, negative = cytotoxicity (Hek293T) 3.68% [at 6.55 µM] | activity change, negative = cytotoxicity (JEG-3) 1.09% [at 6.55 µM] | activity change, negative = cytotoxicity (OV90) -1.64% [at 6.55 µM] | activity change, negative = cytotoxicity (PA-1) 10.2% [at 6.55 µM] | activity change, negative = cytotoxicity (SKOV3) -3.09% [at 6.55 µM] | activity change, negative = cytotoxicity (Tov-21-G) -0.0744% [at 6.55 µM] | activity change, negative = cytotoxicity (Tov112D) 5.26% [at 6.55 µM]

C=CC(C)(O)CC[C@H]1C(=C)CCC2[C@](C)(C(=O)O)CCC[C@@]21C (stereo partly drawn)
inactive: Potency (C33A) | Potency (CAOV3) | Potency (CASKI) | Potency (Es-2) | Potency (HeLa) | Potency (Hek293T) | Potency (JEG-3) | Potency (OV90) | Potency (PA-1) | Potency (SKOV3) | Potency (Tov-21-G) | Potency (Tov112D)

CC(C)=CCC[C@](C)(O[C@@H]1O[C@H](CO)[C@@H](O)[C@H](O)[C@H]1O)[C@H]1CC[C@]2(C)[C@@H]1[C@H](O)CC1[C@@]3(C)CC[C@H](O)C(C)(C)C3[C@@H](O[C@@H]3O[C@H](CO)[C@@H](O)[C@H](O)[C@H]3O[C@@H]3OC[C@@H](O)[C@H](O)[C@H]3O)C[C@]12C (stereo partly drawn)
inactive: activity change, negative = cytotoxicity (C33A) -5.13% [at 11.6 µM] | activity change, negative = cytotoxicity (CAOV3) 0.415% [at 11.6 µM] | activity change, negative = cytotoxicity (CASKI) -3.01% [at 11.6 µM] | activity change, negative = cytotoxicity (Es-2) 3.44% [at 11.6 µM] | activity change, negative = cytotoxicity (HeLa) 9.51% [at 11.6 µM] | activity change, negative = cytotoxicity (Hek293T) -2.61% [at 11.6 µM] | activity change, negative = cytotoxicity (JEG-3) -16.8% [at 11.6 µM] | activity change, negative = cytotoxicity (OV90) -3.26% [at 11.6 µM] | activity change, negative = cytotoxicity (PA-1) 2.46% [at 11.6 µM] | activity change, negative = cytotoxicity (SKOV3) -3.65% [at 11.6 µM] | activity change, negative = cytotoxicity (Tov-21-G) -2.34% [at 11.6 µM] | activity change, negative = cytotoxicity (Tov112D) -2.93% [at 11.6 µM]

CC(=O)OC1C[C@]2(C)C(O)CC(C)=C[C@H](OC(=O)c3ccc(O)cc3)C2[C@]1(O)C(C)C (stereo partly drawn)
inactive: Potency (C33A) | Potency (CAOV3) | Potency (CASKI) | Potency (Es-2) | Potency (HeLa) | Potency (Hek293T) | Potency (JEG-3) | Potency (OV90) | Potency (PA-1) | Potency (SKOV3) | Potency (Tov-21-G) | Potency (Tov112D)

COC1CC(O[C@H]2CC[C@@]3(C)C(CCC4C3[C@H](OC(C)=O)[C@@H](OC(=O)/C=C/c3ccccc3)[C@]3(C)C(C(C)=O)CC[C@]43O)C2)OC(C)C1OC1CC(OC)C(OC2CC(OC)C(OC3OC(C)C(OC4OC(CO)C(O)C(O)C4O)C(OC)C3O)C(C)O2)C(C)O1 (stereo partly drawn)
inactive: activity change, negative = cytotoxicity (C33A) -1.17% [at 6.55 µM] | activity change, negative = cytotoxicity (CAOV3) 6.87% [at 6.55 µM] | activity change, negative = cytotoxicity (CASKI) 1.19% [at 6.55 µM] | activity change, negative = cytotoxicity (Es-2) 0.971% [at 6.55 µM] | activity change, negative = cytotoxicity (HeLa) -3.04% [at 6.55 µM] | activity change, negative = cytotoxicity (Hek293T) -2.25% [at 6.55 µM] | activity change, negative = cytotoxicity (JEG-3) -2.34% [at 6.55 µM] | activity change, negative = cytotoxicity (OV90) -0.788% [at 6.55 µM] | activity change, negative = cytotoxicity (PA-1) -4.15% [at 6.55 µM] | activity change, negative = cytotoxicity (SKOV3) -2.84% [at 6.55 µM] | activity change, negative = cytotoxicity (Tov-21-G) 6.44% [at 6.55 µM] | activity change, negative = cytotoxicity (Tov112D) -0.487% [at 6.55 µM]
